BJeLR lethal – MLPCN primary cell-based screen for lethality selective to Ras in HRASV12 cells. BJeLR (HRASV12) viability, CellTiter-Glo ATP luminescence, 48 h. inhibition, % (concentration not given with the values). AID 1554, 2009. 300,000 compounds, 0.17% hits; in the data active = inhibition above about 50%
SARS 3CLpro inh – SARS-CoV 3CLpro protease inhibitors, primary screen, biochemical, quenched FRET. 290,000 compounds, 0.14% hits. recombinant SARS-CoV 3CLpro, quenched FRET peptide cleavage. inhibition, % at 6 µM. Replicase polyprotein 1ab (Severe acute respiratory syndrome coronavirus), P0C6X7; in the data active = inhibition above about 12%
Mtb hypoxia rep – PubChem AID 1159583. M. tuberculosis hypoxia-regulated fluorescent reporter, fluorescence. fluorescence inhibition, % (concentration not given with the values). 300,000 compounds, 0.1% hits; in the data active = fluorescence inhibition mostly above about 23%, no sharp cut-off; inactive = mostly below about 17%
PrPC surface inh – inhibitors of human cell surface prion protein PrPC, primary screen, cell-based, TR-FRET | inhibition, % at 13.8 µM | TR-FRET read-out | 370,000 compounds, 0.43% hits | AID 720596, 2013; in the data active = inhibition above about 24%; also: 0% = median of the test wells and 100% = reference compound wells
RecA splice inh – Mtb RecA intein splicing inhibitors, primary screen, biochemical, fluorescence, HTS; cell-free RecA intein splicing; 290,000 compounds, 0.75% hits; AID 2221, 2009; inhibition, % (concentration not given with the values); in the data active = inhibition above about 30%;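 also: 0% = vehicle wells and 100% = reference inhibitor control wells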
PrP 5UTR inh – inhibition of PrP 5' UTR reporter expression. AID 488862, 2010. inhibition, % (test concentration not listed). cell-based PrP 5' UTR mRNA reporter, plate reader. 340,000 compounds, 0.35% hits; in the data active = inhibition above about 52%; also: 0 = median of the neutral control wells
PrP UTR cherry – prion 5' UTR mRNA inhibition, cherry-pick retest | shares compounds with PrP 5UTR inh | cell-based prion protein 5' UTR reporter, plate reader | inhibition, % at 2.5 µM | 1,100 compounds, 48% hits | AID 504592, 2011; in the data active = inhibition above about 54%
* hit, by the source's call; ? = inconclusive; · = no result given. Sampled rows, rich in hits. Any-hit rate of the full collection: about 1.4%.

SMILES	BJeLR lethal	SARS 3CLpro inh	Mtb hypoxia rep	PrPC surface inh	RecA splice inh	PrP 5UTR inh	PrP UTR cherry
CC(CC(=O)NC1CCCC1)=NNC(=O)Cc1cccs1	·	·	-0.7	·	·	·	·
O=C(CC1CC=CCC(Cc2ccc(F)cc2)C(=O)OC(c2ccccc2)CNC1=O)NCCO (stereo not given)	·	·	4.9	·	·	·	·
CC1CN(C(C)CO)C(=O)c2cccc(NC(=O)NC3CCCCC3)c2OC1CN(C)C(=O)Nc1ccccc1 (stereo not given)	·	·	11.1	·	·	·	·
CC1=C(N2CC2)C(=O)C(CO)=C(N2CC2)C1=O	·	·	·	-38.6	·	97.7*	97.2*
CC(C)Cc1nc(N2CCN(C(=O)c3ccco3)CC2)c(C#N)c2c1CCCC2	-0.8	-2.3	3.5	0.7	23.9	-3.6	·
O=C(NC1CC1)c1ccc(-c2nc3ccccc3s2)s1	7.1	2.5	·	-27.2	-5.0	65.9*	?
CCC1SC(CC)C(=O)N(CC(=O)NCc2ccc(F)cc2)C1=O (stereo not given)	1.9	1.6	9.2	2.8	-3.2	78.1*	-19.3
Cc1cccc(/C=N/Nc2ccc3ccccc3n2)c1	-2.7	2.4	·	6.8	6.7	75.5*	66.3*
Cc1sc(NC(=S)NC(=O)CCc2ccccc2)c(C(N)=O)c1C	·	2.1	6.4	14.9	·	54.5*	81.1*
Cc1nc(COC(=O)c2ccc(S(=O)(=O)N3CCCC3)cc2)cs1	1.9	5.0	13.4	-0.6	1.1	89.4*	-12.4
COc1ccc(C(=O)CC(=O)c2ccc(C(C)(C)C)cc2)cc1	·	·	·	0.2	·	57.0*	-10.6
COc1cc(C=NNC(=O)c2cccc3ccccc23)ccc1OCC(N)=O	·	·	10.5	·	·	·	·
Cc1ccc(S(=O)(=O)N=C2CN(C)C(=O)N2C)cc1	·	·	12.5	·	·	·	·
CCOc1ccccc1OCCCC(=O)N1CCN(S(=O)(=O)c2ccc(Cl)cc2)CC1	·	·	9.8	-6.1	·	87.2*	-10.4
COC(=O)CCC(=O)Nc1sc(C)c(C)c1C(N)=O	8.8	0.9	1.5	1.5	-3.2	-3.0	·
CC1CC=CC2C1C(=O)N(Cc1ccccc1)C2c1ccc(F)c(C=Cc2ccccc2)c1 (stereo not given)	·	·	0.0	·	·	·	·
CCOC(=O)C1(Cc2ccccc2)CCCN(Cc2ccc(OCC)c(CO)c2)C1 (stereo not given)	6.7	-2.5	6.6	3.7	-0.6	52.5*	4.9
Cc1cnc(C(=O)OC(C)C(=O)Nc2ccc(Oc3ccccc3)cc2)cn1 (stereo not given)	·	·	-3.7	0.7	·	90.1*	-11.7
CCOC(=O)/C(C#N)=C\c1cccnc1	4.1	0.2	7.6	1.5	1.0	1.6	·
O=[N+]([O-])c1ccc(Nc2ccccc2)c2nonc12	6.5	0.5	·	-30.2	8.8	0.1	·
Cc1cc(S(=O)(=O)Nc2c(C)ccc3nsnc23)ccc1F	·	3.3	15.2	-5.2	4.0	-10.7	·
Cc1ccc2nc(SC(C)C(=O)N3CCCCC3)[nH]c2c1 (stereo not given)	-0.1	-0.5	5.5	8.7	0.2	66.0*	4.6
O=C(OCCNC(=O)c1cc2ccccc2oc1=O)c1cccnc1	-6.4	-0.4	-6.4	-1.2	-0.3	65.8*	10.1
Cc1ccc(SCC(=O)OCC(=O)N(CCC#N)c2ccccc2)cc1C	7.0	·	-2.3	-4.2	6.2	-12.3	·
O=C(NN=Cc1ccc(Cl)c([N+](=O)[O-])c1)C1CC1	·	·	-0.2	·	·	·	·
SMILES	BJeLR lethal	SARS 3CLpro inh	Mtb hypoxia rep	PrPC surface inh	RecA splice inh	PrP 5UTR inh	PrP UTR cherry
CC(CC(=O)Nc1ccc(C)c(Cl)c1)=NNC(=O)c1ccco1	·	·	17.4	·	·	·	·
O=C(C[n+]1ccccc1)N/N=C/c1c(F)cccc1Cl	0.7	-4.2	·	2.5	-2.2	58.6*	-3.5
O=C(NN=Cc1cnc(N2CCCCC2)s1)c1ccc(Cl)cc1	·	·	9.8	·	·	·	·
COc1ccc2[nH]c(-c3cccc(F)c3)cc(=O)c2c1	39.1	-1.4	-3.0	-1.4	-0.1	62.2*	91.7*
CCCc1c(C(=O)Nc2ccc(C(F)(F)F)cc2)cnn1-c1ccccc1	-10.3	5.6	-0.2	9.5	-0.1	65.1*	-9.7
CCOc1cc(C=NNC(=O)COc2ccc(C)cc2)ccc1OC(=O)c1cccs1	·	·	-3.4	·	·	·	·
O=C1NC(Cc2ccccc2)C(=O)N1Cc1cc([N+](=O)[O-])cc2c1OCOC2 (stereo not given)	-0.2	2.2	-3.8	-0.6	-2.4	70.9*	-10.0
C(=N\Nc1ccc2ccccc2n1)/c1ccc2c(c1)OCCO2	13.3	3.3	·	6.5	-3.0	83.4*	68.9*
CC(C)CCCCCCCCCCCCC(=O)NCC(=O)NC1C(O)C(O)C(Nc2ncnc3nc[nH]c23)OC1C(O)CO (stereo not given)	·	·	·	·	·	89.5*	86.3*
Cc1ccc(S(=O)(=O)NC2CCSC2=O)cc1C (stereo not given)	·	·	7.8	5.6	·	74.8*	-7.5
Cc1ccnc(Sc2ccc([N+](=O)[O-])cn2)n1	-5.3	1.5	7.1	-17.7	4.9	-14.9	·
CC(=O)Oc1c(C)c(C)c2c(c1C)CC[C@@](C)(CCCC(C)CCCC(C)CCCC(C)C)O2 (stereo not given in full)	·	·	-4.6	·	·	·	·
CCn1c(C)nc2cc(-c3nc4n(n3)Cc3ccccc3-4)ccc21	62.8*	-4.2	2.3	·	-0.2	94.2*	95.6*
O=c1c2ccccc2cnn1-c1nc2ccccc2[nH]1	82.2*	-1.9	2.0	-0.2	-0.5	91.7*	90.9*
COc1cc(NC(=O)CC(C)=NNC(=O)Cc2ccccc2)c(OC)cc1Cl	·	·	5.5	·	·	·	·
CCOc1ccc(C2C(C#N)=C(N)Oc3cc(O)ccc32)cc1OCC (stereo not given)	-2.9	-1.8	2.1	-6.0	-8.4	-15.3	·
O=C(O)CCC(=NNc1ccc(S(=O)(=O)N2CCOCC2)cc1[N+](=O)[O-])c1cccs1	·	·	21.0	·	·	·	·
COC(=O)C1C(O)=C(C=Nc2ccc3ccccc3c2)C(=O)CC1(C)C (stereo not given)	4.4	-6.2	1.7	5.0	-0.2	80.4*	9.1
Cc1[nH][nH]c(=O)c1C(c1ccc(-c2cccc(C(=O)O)c2)o1)c1c(C)[nH][nH]c1=O	2.1	3.2	1.8	2.6	·	-19.1	·
CCC1CCCCN1C(=S)NC(=O)c1ccc(F)c(S(=O)(=O)N2CCOCC2)c1 (stereo not given)	1.7	6.1	6.0	4.8	1.2	59.5*	4.9
COC(=O)C(=O)/C=C(/O)c1ccc(C)cc1	·	·	11.6	·	·	·	·
COC(=O)C(=O)C1CCc2c(Cl)cc(OC)c(OC)c2C1=O (stereo not given)	·	·	·	-14.2	·	93.6*	-15.6

From PubChem BioAssay
